Laboratory results: paper PMC7862700, “An all-to-all approach to the identification of sequence-specific readers for epigenetic DNA modifications on cytosine”

Columns and labels:
Test in all cases: DAPPL (digital affinity profiling via proximity ligation, sequencing); 10 mM Tris-HCl pH 7.5, 50 mM NaCl, 1 mM DTT, 4% glycerol, room temperature, 30 min; GST-TFs on glutathione beads, 16-mer random dsDNA library, 0.1% formaldehyde crosslink after washing; high values mean tight binding
FEV = target: T1, FEV (Homo sapiens, UniProt Q99581 1-238); conditions: protein: recombinant; tags: N-terminal GST; dsDNA, one strand shown
T1 sequence: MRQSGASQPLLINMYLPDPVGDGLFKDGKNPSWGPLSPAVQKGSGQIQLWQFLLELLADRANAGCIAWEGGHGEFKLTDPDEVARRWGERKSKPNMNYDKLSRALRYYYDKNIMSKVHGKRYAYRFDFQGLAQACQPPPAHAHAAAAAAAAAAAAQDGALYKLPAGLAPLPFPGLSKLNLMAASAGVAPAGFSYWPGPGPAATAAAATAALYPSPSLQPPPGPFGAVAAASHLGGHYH
Summary of the method: (§1)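 Sequencing on an Illumina NextSeq500 followed washing, crosslinking with 0.1% formaldehyde, proximity ligation (BsaI/T4 ligase, 1 h, 37 °C) and PCR amplification of pools that had been incubated for 30 min at room temperature with 200 nmole of a random double-stranded 16-mer DNA library in Tris/NaCl/DTT/glycerol buffer. Each pool held DNA-barcoded human transcription factors, expressed in yeast as GST fusions and captured on glutathione beads, plus a tag-only sample. Binding signal is a hexamer's read frequency for a factor divided by its frequency in the tag-only sample.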

ETV5 = ETV5 (Homo sapiens, UniProt P41161 1-510); conditions: protein: recombinant; tags: N-terminal GST; dsDNA, one strand shown
Summary of the method: as §1

HSF1 = HSF1 (Homo sapiens, UniProt Q00613 1-529); conditions: protein: recombinant; tags: N-terminal GST; chain copies: 3; dsDNA, one strand shown
Summary of the method: as §1

SPIC = target: T2, SPIC (Homo sapiens, UniProt Q8N5J4 1-248); conditions: protein: recombinant; tags: N-terminal GST; dsDNA, one strand shown
T2 sequence: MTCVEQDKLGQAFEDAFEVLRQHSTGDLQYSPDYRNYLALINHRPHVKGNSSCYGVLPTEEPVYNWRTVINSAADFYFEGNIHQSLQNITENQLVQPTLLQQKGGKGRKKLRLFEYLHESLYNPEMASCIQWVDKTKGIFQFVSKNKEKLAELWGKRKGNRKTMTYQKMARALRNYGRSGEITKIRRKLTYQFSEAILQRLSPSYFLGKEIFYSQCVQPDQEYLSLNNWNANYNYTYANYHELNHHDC
Summary of the method: as §1

ELF4 = ELF4 (Homo sapiens, UniProt Q99607 1-663); conditions: protein: recombinant; tags: N-terminal GST; dsDNA, one strand shown
Summary of the method: as §1

ELK4 = target: T3, ELK4 (Homo sapiens, UniProt P28324-2 1-405); conditions: protein: recombinant; tags: N-terminal GST; dsDNA, one strand shown
T3 sequence: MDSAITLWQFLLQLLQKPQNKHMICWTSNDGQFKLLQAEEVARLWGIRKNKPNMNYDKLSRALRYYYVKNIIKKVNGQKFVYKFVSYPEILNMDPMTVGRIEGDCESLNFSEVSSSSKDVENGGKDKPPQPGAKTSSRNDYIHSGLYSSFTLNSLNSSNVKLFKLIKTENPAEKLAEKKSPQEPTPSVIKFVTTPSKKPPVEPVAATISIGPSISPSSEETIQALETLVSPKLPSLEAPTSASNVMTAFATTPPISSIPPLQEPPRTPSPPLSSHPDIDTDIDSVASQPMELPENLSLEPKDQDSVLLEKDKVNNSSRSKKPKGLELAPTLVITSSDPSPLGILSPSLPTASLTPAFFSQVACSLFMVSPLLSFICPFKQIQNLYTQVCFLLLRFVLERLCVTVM
Summary of the method: as §1

ETV2 = target: T4, ETV2 (Homo sapiens, UniProt O00321 1-342); conditions: protein: recombinant; tags: N-terminal GST; dsDNA, one strand shown
T4 sequence: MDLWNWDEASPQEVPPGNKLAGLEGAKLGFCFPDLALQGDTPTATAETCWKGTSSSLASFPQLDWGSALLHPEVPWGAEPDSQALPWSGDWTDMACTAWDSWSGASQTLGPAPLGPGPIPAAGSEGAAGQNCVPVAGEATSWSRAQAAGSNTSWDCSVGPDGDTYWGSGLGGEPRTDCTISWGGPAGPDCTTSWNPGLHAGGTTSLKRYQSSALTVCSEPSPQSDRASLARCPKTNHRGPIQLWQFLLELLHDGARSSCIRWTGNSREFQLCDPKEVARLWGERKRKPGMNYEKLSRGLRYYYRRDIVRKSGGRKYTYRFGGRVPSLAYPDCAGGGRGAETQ
Summary of the method: as §1

ELF3 = target: T5, ELF3 (Homo sapiens, UniProt P78545 1-371); conditions: protein: recombinant; tags: N-terminal GST; dsDNA, one strand shown
T5 sequence: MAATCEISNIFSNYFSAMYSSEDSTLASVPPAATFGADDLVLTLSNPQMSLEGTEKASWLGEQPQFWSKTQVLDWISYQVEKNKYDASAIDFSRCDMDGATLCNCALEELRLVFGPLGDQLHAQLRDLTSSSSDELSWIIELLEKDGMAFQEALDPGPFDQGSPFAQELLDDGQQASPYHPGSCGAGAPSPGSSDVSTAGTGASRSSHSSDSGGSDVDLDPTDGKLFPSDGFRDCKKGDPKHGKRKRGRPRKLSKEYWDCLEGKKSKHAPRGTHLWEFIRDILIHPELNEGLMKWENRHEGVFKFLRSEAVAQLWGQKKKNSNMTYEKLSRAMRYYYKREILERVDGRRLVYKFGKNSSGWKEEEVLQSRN
Summary of the method: as §1

CRX = CRX (Homo sapiens, UniProt O43186 1-299); conditions: protein: recombinant; tags: N-terminal GST; dsDNA, one strand shown
Summary of the method: as §1

ETV1 = ETV1 (Homo sapiens, UniProt P50549 1-477); conditions: protein: recombinant; tags: N-terminal GST; dsDNA, one strand shown
Summary of the method: as §1

ERF = target: T6, ERF (Homo sapiens, UniProt P50548 1-548); conditions: protein: recombinant; tags: N-terminal GST; dsDNA, one strand shown
T6 sequence: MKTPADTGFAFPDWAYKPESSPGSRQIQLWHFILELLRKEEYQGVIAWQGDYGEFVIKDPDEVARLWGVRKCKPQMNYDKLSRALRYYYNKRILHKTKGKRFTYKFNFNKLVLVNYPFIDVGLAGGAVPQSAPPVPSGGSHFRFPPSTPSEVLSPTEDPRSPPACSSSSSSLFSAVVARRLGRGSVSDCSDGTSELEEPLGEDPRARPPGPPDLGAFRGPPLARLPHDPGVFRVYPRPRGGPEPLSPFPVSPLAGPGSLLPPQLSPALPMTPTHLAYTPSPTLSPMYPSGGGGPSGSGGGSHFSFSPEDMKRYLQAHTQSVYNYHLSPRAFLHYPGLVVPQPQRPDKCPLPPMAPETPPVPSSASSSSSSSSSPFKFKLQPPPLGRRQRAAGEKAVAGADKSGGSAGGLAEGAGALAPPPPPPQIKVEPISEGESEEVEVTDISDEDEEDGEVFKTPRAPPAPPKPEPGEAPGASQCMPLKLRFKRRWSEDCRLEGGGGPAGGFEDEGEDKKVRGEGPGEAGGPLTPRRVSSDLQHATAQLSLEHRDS
Summary of the method: as §1

ETV3L = target: T7, ETV3L (Homo sapiens, UniProt Q6ZN32 1-361); conditions: protein: recombinant; tags: N-terminal GST; dsDNA, one strand shown
T7 sequence: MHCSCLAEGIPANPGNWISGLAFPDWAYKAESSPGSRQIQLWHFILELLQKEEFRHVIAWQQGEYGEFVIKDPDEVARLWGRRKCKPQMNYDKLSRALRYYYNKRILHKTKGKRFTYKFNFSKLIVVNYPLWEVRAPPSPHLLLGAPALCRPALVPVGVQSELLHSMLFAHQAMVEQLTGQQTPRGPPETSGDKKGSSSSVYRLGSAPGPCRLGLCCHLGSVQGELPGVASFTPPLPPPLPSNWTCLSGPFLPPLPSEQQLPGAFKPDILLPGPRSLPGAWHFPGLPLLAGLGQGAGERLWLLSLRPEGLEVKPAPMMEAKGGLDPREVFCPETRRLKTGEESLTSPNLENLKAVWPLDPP
Summary of the method: as §1

ETS2 = target: T8, ETS2 (Homo sapiens, UniProt P15036 1-469); conditions: protein: recombinant; tags: N-terminal GST; dsDNA, one strand shown
T8 sequence: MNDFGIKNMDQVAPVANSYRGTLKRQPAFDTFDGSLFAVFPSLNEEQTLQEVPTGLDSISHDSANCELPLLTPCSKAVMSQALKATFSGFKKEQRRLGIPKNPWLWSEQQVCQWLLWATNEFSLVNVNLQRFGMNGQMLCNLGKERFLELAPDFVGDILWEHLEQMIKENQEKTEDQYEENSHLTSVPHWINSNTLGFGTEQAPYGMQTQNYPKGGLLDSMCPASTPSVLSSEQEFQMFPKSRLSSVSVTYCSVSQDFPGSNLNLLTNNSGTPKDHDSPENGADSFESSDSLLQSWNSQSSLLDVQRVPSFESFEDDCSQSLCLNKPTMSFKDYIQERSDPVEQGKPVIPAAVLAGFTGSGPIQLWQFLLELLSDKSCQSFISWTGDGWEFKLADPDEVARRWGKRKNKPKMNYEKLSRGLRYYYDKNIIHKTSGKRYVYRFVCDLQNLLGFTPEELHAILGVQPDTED
Summary of the method: as §1

SPDEF = target: T9, SPDEF (Homo sapiens, UniProt O95238 1-335); conditions: protein: recombinant; tags: N-terminal GST; dsDNA, one strand shown
T9 sequence: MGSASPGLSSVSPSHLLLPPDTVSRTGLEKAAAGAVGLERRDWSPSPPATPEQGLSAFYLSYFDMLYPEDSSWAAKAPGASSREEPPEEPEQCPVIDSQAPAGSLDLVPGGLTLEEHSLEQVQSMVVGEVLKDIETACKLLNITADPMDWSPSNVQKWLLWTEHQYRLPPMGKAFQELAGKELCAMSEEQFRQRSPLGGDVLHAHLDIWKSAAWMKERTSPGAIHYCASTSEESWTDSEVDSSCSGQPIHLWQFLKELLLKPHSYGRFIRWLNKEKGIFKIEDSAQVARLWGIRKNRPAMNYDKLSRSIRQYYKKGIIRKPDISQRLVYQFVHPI
Summary of the method: as §1

ETV7 = target: T10, ETV7 (Homo sapiens, UniProt Q9Y603 1-341); conditions: protein: recombinant; tags: N-terminal GST; dsDNA, one strand shown
T10 sequence: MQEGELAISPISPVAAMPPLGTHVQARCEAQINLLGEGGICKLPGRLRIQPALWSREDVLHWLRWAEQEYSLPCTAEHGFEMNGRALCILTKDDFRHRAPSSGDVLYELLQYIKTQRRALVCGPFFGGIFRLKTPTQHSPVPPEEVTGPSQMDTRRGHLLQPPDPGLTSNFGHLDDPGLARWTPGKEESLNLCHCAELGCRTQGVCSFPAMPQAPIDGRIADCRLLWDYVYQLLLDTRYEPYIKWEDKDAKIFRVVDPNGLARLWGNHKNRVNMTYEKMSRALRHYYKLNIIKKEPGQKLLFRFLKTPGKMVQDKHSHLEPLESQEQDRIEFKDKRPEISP
Summary of the method: as §1

ELF5 = target: T11, ELF5 (Homo sapiens, UniProt Q9UKW6-2 1-255); conditions: protein: recombinant; tags: N-terminal GST; dsDNA, one strand shown
T11 sequence: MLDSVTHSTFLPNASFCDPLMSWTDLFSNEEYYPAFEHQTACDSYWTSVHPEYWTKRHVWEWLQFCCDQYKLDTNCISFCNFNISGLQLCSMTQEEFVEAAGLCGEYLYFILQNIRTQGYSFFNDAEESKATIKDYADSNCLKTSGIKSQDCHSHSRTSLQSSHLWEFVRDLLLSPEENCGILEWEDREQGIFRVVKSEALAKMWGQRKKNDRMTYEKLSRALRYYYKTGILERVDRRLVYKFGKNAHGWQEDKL
Summary of the method: as §1

ETV3 = target: T12, ETV3 (Homo sapiens, UniProt P41162-2 1-143); conditions: protein: recombinant; tags: N-terminal GST; dsDNA, one strand shown
T12 sequence: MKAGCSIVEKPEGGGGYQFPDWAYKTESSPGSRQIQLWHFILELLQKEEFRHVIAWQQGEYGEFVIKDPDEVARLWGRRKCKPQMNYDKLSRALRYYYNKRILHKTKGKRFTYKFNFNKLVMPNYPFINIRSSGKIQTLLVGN
Summary of the method: as §1

ETV6 = ETV6 (Homo sapiens, UniProt P41212 1-452); conditions: protein: recombinant; tags: N-terminal GST; dsDNA, one strand shown
Summary of the method: as §1

Chain of ETV6 (P41212 whole entry): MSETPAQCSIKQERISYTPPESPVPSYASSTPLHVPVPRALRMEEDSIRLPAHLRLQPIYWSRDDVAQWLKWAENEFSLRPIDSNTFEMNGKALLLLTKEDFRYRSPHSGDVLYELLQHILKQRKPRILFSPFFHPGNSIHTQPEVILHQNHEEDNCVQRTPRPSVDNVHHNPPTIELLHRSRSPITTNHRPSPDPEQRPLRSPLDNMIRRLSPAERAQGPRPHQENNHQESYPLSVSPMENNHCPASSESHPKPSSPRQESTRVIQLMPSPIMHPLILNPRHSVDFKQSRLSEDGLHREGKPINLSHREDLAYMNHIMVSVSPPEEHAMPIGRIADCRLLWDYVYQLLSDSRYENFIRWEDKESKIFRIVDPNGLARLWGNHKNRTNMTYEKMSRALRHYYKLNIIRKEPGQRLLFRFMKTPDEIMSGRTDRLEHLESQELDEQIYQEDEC
Chain of ETV5 (P41161 whole entry): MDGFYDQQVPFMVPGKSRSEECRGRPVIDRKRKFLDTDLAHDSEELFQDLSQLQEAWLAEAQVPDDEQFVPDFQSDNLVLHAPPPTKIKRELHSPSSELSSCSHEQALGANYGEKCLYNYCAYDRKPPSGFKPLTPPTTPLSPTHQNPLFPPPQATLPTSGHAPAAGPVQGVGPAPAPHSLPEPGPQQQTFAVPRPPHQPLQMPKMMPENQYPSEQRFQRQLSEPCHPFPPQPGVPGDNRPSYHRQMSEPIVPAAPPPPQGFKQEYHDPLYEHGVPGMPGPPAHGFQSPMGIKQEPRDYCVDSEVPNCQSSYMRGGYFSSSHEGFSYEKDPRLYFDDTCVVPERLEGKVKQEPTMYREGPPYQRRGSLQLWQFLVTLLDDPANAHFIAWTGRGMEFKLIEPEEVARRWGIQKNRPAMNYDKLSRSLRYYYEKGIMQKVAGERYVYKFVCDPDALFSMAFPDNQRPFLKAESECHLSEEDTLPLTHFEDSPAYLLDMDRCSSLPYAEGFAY
Chain of ETV1 (P50549 whole entry): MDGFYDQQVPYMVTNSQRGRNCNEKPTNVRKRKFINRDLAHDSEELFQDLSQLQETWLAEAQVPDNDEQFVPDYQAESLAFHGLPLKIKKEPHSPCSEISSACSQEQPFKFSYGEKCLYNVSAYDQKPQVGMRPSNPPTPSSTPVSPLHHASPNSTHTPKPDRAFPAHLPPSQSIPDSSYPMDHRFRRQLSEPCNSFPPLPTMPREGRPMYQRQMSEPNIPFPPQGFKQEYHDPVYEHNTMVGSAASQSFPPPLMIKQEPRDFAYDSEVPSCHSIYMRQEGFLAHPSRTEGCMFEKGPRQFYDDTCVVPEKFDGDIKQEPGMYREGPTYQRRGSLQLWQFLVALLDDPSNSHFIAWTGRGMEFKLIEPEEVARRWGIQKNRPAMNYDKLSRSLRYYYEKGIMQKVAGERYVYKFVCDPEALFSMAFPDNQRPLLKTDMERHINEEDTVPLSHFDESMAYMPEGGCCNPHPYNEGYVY
Chain of HSF1 (Q00613 whole entry): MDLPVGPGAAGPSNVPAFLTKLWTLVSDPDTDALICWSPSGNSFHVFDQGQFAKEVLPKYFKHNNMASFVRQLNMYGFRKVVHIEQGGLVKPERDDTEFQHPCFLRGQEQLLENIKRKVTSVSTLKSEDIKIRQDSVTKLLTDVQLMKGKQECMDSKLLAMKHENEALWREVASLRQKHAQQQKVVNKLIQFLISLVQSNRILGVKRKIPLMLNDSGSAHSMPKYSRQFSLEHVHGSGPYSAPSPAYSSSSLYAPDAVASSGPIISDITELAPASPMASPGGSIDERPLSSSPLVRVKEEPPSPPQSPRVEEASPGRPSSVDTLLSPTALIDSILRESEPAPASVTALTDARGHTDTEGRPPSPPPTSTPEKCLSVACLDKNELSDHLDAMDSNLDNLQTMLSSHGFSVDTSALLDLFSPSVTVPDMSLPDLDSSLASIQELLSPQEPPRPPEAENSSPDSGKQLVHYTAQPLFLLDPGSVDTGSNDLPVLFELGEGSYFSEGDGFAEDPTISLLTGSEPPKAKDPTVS
Chain of ELF4 (Q99607 whole entry): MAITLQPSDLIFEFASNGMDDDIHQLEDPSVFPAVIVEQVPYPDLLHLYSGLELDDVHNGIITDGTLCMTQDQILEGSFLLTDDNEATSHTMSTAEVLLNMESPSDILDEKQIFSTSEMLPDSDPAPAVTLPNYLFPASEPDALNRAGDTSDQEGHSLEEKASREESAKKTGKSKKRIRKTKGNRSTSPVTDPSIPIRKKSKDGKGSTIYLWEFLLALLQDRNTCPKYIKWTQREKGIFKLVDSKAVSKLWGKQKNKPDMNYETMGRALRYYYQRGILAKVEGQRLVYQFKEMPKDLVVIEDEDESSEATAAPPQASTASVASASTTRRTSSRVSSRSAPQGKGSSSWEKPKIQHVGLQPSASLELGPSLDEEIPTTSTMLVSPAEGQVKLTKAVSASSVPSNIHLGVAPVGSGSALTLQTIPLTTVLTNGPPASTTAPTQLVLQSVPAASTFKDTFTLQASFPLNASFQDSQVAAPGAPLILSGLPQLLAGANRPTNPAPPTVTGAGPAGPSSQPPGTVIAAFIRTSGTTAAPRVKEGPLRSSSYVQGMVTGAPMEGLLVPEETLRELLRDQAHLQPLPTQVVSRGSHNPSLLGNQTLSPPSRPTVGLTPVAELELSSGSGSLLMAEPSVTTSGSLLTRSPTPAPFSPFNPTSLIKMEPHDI
Chain of CRX (O43186 whole entry): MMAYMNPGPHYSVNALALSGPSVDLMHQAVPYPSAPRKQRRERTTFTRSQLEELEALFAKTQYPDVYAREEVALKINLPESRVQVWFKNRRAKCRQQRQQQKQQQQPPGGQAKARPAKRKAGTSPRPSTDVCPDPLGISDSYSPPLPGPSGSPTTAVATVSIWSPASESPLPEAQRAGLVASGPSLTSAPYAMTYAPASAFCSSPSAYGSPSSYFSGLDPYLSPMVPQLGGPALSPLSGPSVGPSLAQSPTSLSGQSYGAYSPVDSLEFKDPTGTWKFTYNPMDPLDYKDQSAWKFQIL

TCGTTT
binding signal (FEV): 1.14 fold enrichment (6-mer frequency, TF over GST control) | binding signal (ETV5): 1.09 fold enrichment (6-mer frequency, TF over GST control) | binding signal (HSF1): 1.02 fold enrichment (6-mer frequency, TF over GST control) | binding signal (SPIC): 1.15 fold enrichment (6-mer frequency, TF over GST control) | binding signal (ELF4): 1.17 fold enrichment (6-mer frequency, TF over GST control) | binding signal (ELK4): 1.24 fold enrichment (6-mer frequency, TF over GST control) | binding signal (ETV2): 1.3 fold enrichment (6-mer frequency, TF over GST control) | binding signal (ELF3): 1.27 fold enrichment (6-mer frequency, TF over GST control) | binding signal (CRX): 1.08 fold enrichment (6-mer frequency, TF over GST control) | binding signal (ETV1): 1.18 fold enrichment (6-mer frequency, TF over GST control) | binding signal (ERF): 1.07 fold enrichment (6-mer frequency, TF over GST control) | binding signal (ETV3L): 1.15 fold enrichment (6-mer frequency, TF over GST control) | binding signal (ETS2): 1.28 fold enrichment (6-mer frequency, TF over GST control) | binding signal (SPDEF): 1.12 fold enrichment (6-mer frequency, TF over GST control) | binding signal (ETV7): 1.31 fold enrichment (6-mer frequency, TF over GST control) | binding signal (ELF5): 1.27 fold enrichment (6-mer frequency, TF over GST control) | binding signal (ETV3): 1.25 fold enrichment (6-mer frequency, TF over GST control) | binding signal (ETV6): 1.15 fold enrichment (6-mer frequency, TF over GST control)
